Test results reported in PubChem BioAssay (NCATS).
Records with an inconclusive call do not appear. Where a call stands in place of a potency, no number is given. Unmarked numbers belong to inactive results. The source made the active and inactive calls. Calls come from the whole dose curve; as a rule, active = well fitted inhibition curve with a large enough effect; inconclusive = small, poorly fitted or top-dose-only effect; inactive = flat fitted curve, though single readings scatter.

The compounds below were run against Aldehyde dehydrogenase, mitochondrial (Homo sapiens) (UniProt P05091) (assay: qHTS for Inhibitors of the Aldehyde Dehydrogenase Family (ALDH2) Primary screen (AID 2061308; note: nearly all actives have a fitted effect of over 55% in size)). Details: ALDH2 enzyme inhibition qHTS, 1536-well; series mostly up to 56 µM.

Row | Compound | Potency | activity change, negative = inhibition
1 | N#Cc1ccc(COC[C@H]2O[C@@H](n3c(NCc4ccc(Cl)c(Cl)c4)nc4c(N)ncnc43)[C@H](O)[C@@H]2O)cc1 | inactive | 
2 | CCOC(=O)[C@@H](N)Cc1ccc(-c2cc(O[C@H](c3ccc(Cl)cc3-n3ccc(C)n3)C(F)(F)F)nc(N)n2)cc1 | inactive | 
3 | CCc1cc2c(cc1CC)CC(NCC(O)c1ccc(O)c3[nH]c(=O)ccc13)C2 (stereo not drawn) | inactive | 
4 | CN(C)CC(=O)Nc1ccc2[nH]c(=O)c3ccccc3c2c1 | inactive | 
5 | CNC1CN(c2ccc3c(=O)c(C(=O)O)cn(-c4nccs4)c3n2)CC1OC (stereo not drawn) |  | 2.97% [at 11.2 µM]
6 | COc1ccc(NS(=O)(=O)c2sc3ccc(Cl)cc3c2C)cc1N1CCNCC1 | inactive | 
7 | NC(=O)c1nc(Nc2ccccc2)sc1NC(=O)C1CCCCC1 | inactive | 
8 | COc1c(Nc2ncc(Cl)c(N[C@H]3[C@@H](C(N)=O)[C@@H]4C=C[C@H]3C4)n2)ccc2c1CC[C@@H](N1CCOCC1)CC2 | inactive | 
9 | O=C(/C=C\n1cnc(-c2cc(C(F)(F)F)cc(C(F)(F)F)c2)n1)N1CC(F)(F)C1 | inactive | 
10 | COc1cc(N(C)CCN(C)C)c(N)cc1Nc1nccc(-c2cn(C)c3ccccc23)n1 | inactive | 
11 | C[C@@H](CN1CCC(n2c(=O)[nH]c3cc(Cl)ccc32)CC1)NC(=O)c1ccc2ccccc2c1 | inactive | 
12 | CC(C)[C@@](C)(O)[C@@H]1CN(c2nc(-c3[nH]nc4ncccc34)c(F)cc2Cl)CCN1 | inactive | 
13 | Cc1ccccc1-c1cc(N2CCN(C)CC2)ncc1N(C)C(=O)C(C)(C)c1cc(C(F)(F)F)cc(C(F)(F)F)c1 | inactive | 
